# Experimental data taken from PubChem BioAssay (EPA / NIEHS).
# Activity calls are given as the source filed them. Rule for the calls: active = hit-call score of the fitted dose curve at least 0.9, where 1 is the maximum; inactive = score below 0.9.
# Assays:
# [1] = read-out: TIMP metallopeptidase inhibitor 2 (TIMP2), TIMP2 (gene 7077); assay: BSK_KF3CT_TIMP2: BioMAP Diversity Plus: KF3CT Assay for TIMP metallopeptidase inhibitor 2 (TIMP2) Biomarker Activity (AID 2283071); conditions: primary human keratinocytes with fibroblasts; actives raise or lower the signal
# Outline: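 Measurements come from ELISA detection of TIMP-2 at 24 hours in a dosed human keratinocyte and foreskin fibroblast co-culture. DMSO serves as negative control and baseline.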
# [2] = read-out: Transforming growth factor beta 1 (TGFb1), TGFB1 (gene 7040); assay: BSK_KF3CT_TGFb1: BioMAP Diversity Plus: KF3CT Assay for Transforming growth factor beta 1 (TGFb1) Biomarker Activity (AID 2283072); conditions: primary human keratinocytes with fibroblasts; actives raise or lower the signal
# Outline: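 TGF-b1 ELISA on a 24 h dosed co-culture of human keratinocytes and foreskin fibroblasts; cytotoxicity tracked in parallel cultures by SRB staining.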
# [3] = read-out: C-C motif chemokine 2 (Homo sapiens) (UniProt P13500); assay: BSK_KF3CT_MCP1: BioMAP Diversity Plus: KF3CT Assay for Monocyte Chemoattractant Protein 1 (MCP1/CCL2) Biomarker Activity (AID 2283073); conditions: primary human keratinocytes with fibroblasts; actives raise or lower the signal
# Outline: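 Biomarker MCP-1 is measured by ELISA in primary human keratinocytes co-cultured with foreskin fibroblasts, 24 h after chemical treatment; DMSO serves as the negative control and activity baseline.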
# [4] = read-out: Matrix Metallopeptidase 9 (MMP9), MMP9 (gene 4318); assay: BSK_KF3CT_MMP9: BioMAP Diversity Plus: KF3CT Assay for Matrix Metallopeptidase 9 (MMP9) Biomarker Activity (AID 2283074); conditions: primary human keratinocytes with fibroblasts; actives raise or lower the signal
# Outline: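 MMP-9 quantified by ELISA after 24 h chemical treatment of primary human skin keratinocyte/fibroblast co-cultures; gain or loss fitted against DMSO, with parallel SRB staining (0.1% SRB, 560 nm) for overt cytotoxicity.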
# [5] = read-out: urokinase plasminogen activator (uPA), PLAU (gene 5328); assay: BSK_KF3CT_uPA: BioMAP Diversity Plus: KF3CT Assay for urokinase plasminogen activator (uPA) Biomarker Activity (AID 2283075); conditions: primary human keratinocytes with fibroblasts; actives raise or lower the signal
# Outline: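 ELISA read-out of uPA 24 h after dosing human skin keratinocytes co-cultured with foreskin fibroblasts. Signal change fitted both ways relative to DMSO; sulforhodamine B on parallel cultures marks overt cytotoxicity.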
# [6] = read-out: E-selectin (Homo sapiens) (UniProt P16581); assay: BSK_LPS_Eselectin: BioMAP Diversity Plus: LPS Assay for Eselectin Biomarker Activity (AID 2283077); conditions: primary human HUVEC with PBMC; actives raise or lower the signal
# Outline: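 Dose chemical onto LPS-driven HUVEC/PBMC co-culture; after 24 h, run ELISA for E-selectin; fit up- and down-going responses relative to DMSO control.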
# [7] = read-out: Interleukin-8 (IL8), CXCL8 (gene 3576); assay: BSK_LPS_IL8: BioMAP Diversity Plus: LPS Assay for Interleukin-8 (IL8) Biomarker Activity (AID 2283078); conditions: primary human HUVEC with PBMC; actives raise or lower the signal
# Outline: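 In this LPS system, chemical-treated human umbilical vein endothelium/PBMC co-cultures were harvested at 24 h for IL-8 ELISA.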
# [8] = BSK_LPS_SRB: Viability Assessment in the BioMAP Diversity Plus: LPS Assay (AID 2283079); conditions: primary human HUVEC with PBMC;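 note: total protein by sulforhodamine B absorbance as a cytotoxicity measure; measured one day after compound addition; fitted in both directions against DMSO so loss or gain of signal counts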
# Outline: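 Cytotoxicity endpoint in human endothelial–PBMC co-culture: 24 h exposure, then SRB (0.1%) staining, 560 nm read.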
# [9] = read-out: Interleukin-1 alpha (IL1a), IL1A (gene 3552); assay: BSK_LPS_IL1a: BioMAP Diversity Plus: LPS Assay for Interleukin-1 alpha (IL1a) Biomarker Activity (AID 2283080); conditions: primary human HUVEC with PBMC; actives raise or lower the signal
# Outline: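 Primary human HUVEC and PBMC co-culture stimulated with LPS is dosed and harvested at 24 h. Both increases and decreases in ELISA-measured IL-1a are scored relative to DMSO.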
# [10] = read-out: Monocyte Chemoattractant Protein-1 (MCP1), CCL2 (gene 6347); assay: BSK_LPS_MCP1: BioMAP Diversity Plus: LPS Assay for Monocyte Chemoattractant Protein-1 (MCP1) Biomarker Activity (AID 2283081); conditions: primary human HUVEC with PBMC; actives raise or lower the signal;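 for AC50: secreted MCP-1 protein quantified by ELISA in culture supernatant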
# Outline: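 Values derive from bidirectional fitting against DMSO of ELISA-measured MCP-1 in a human primary endothelial and mononuclear cell co-culture, 24 h after chemical addition under LPS activation.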
# [11] = BSK_LPS_PGE2: BioMAP Diversity Plus: LPS Assay for Prostaglandin E2 (PGE2) Biomarker Activity (AID 2283082); conditions: primary human HUVEC with PBMC; actives raise or lower the signal;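 for AC50: secreted prostaglandin E2 measured by ELISA in LPS-stimulated co-culture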
# Outline: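 Primary human endothelial cells and blood mononuclear cells, co-cultured with LPS, receive test chemical; PGE2 ELISA follows at 24 h, with SRB-stained parallel cultures flagging cytotoxicity.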
# [12] = read-out: Macrophage colony-stimulating factor (MCSF), CSF1 (gene 1435); assay: BSK_LPS_MCSF: BioMAP Diversity Plus: LPS Assay for Macrophage colony-stimulating factor (MCSF) Biomarker Activity (AID 2283083); conditions: primary human HUVEC with PBMC; actives raise or lower the signal
# Outline: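 Bidirectional fit versus DMSO of ELISA-measured M-CSF in co-cultured human umbilical vein endothelial cells and PBMC, sampled 24 h after dosing.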
# [13] = read-out: Tissue Factor, F3 (gene 2152); assay: BSK_LPS_TissueFactor: BioMAP Diversity Plus: LPS Assay for Tissue Factor Biomarker Activity (AID 2283084); conditions: primary human HUVEC with PBMC; actives raise or lower the signal
# Outline: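 Read-out: CD142 ELISA, 24 h. System: LPS-driven human endothelial/PBMC co-culture. Analysis: up- or down-signal fitted against DMSO.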
# [14] = read-out: Tumor necrosis factor (Homo sapiens) (UniProt P01375); assay: BSK_LPS_TNFa: BioMAP Diversity Plus: LPS Assay for Tumour Necrosis Factor alpha (TNFa) Biomarker Activity (AID 2283085); conditions: primary human HUVEC with PBMC; actives raise or lower the signal;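 for AC50: TNFa protein level quantified by ELISA in the co-culture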
# Outline: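 ELISA-based TNFa endpoint in a human endothelial–PBMC co-culture sampled 24 h post-exposure. Curves were fitted in both directions using DMSO as baseline of activity.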
# [15] = read-out: Vascular cell adhesion molecule 1 (VCAM1), VCAM1 (gene 7412); assay: BSK_LPS_VCAM1: BioMAP Diversity Plus: LPS Assay for Vascular cell adhesion molecule 1 (VCAM1) Biomarker Activity (AID 2283086); conditions: primary human HUVEC with PBMC; actives raise or lower the signal
# Outline: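 Measured by ELISA: VCAM-1 in LPS-activated HUVEC/PBMC co-cultures 24 h after treatment. Values reflect bidirectional fitting with DMSO as baseline.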
# [16] = read-out: CD40, CD40 (gene 958); assay: BSK_SAg_CD40: BioMAP Diversity Plus: SAg Assay for CD40 Biomarker Activity (AID 2283088); conditions: primary human HUVEC with PBMC; actives raise or lower the signal
# Outline: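 Endpoint derived by fitting increases or decreases versus DMSO controls. CD40 is detected by fluorescence ELISA in a human vascular co-culture of endothelium and PBMC at 24 h.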
# [17] = read-out: CD69, CD69 (gene 969); assay: BSK_SAg_CD69: BioMAP Diversity Plus: SAg Assay for CD69 Biomarker Activity (AID 2283089); conditions: primary human HUVEC with PBMC; actives raise or lower the signal;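 for AC50: cell surface CD69 protein quantified by ELISA with fluorescence detection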
# Outline: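 Endothelial/PBMC co-culture; chemical added; 24 h incubation; CD69 ELISA with fluorescence detection; bidirectional fit vs DMSO.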
# [18] = read-out: Monocyte Chemoattractant Protein-1 (MCP1), CCL2 (gene 6347); assay: BSK_SAg_MCP1: BioMAP Diversity Plus: SAg Assay for Monocyte Chemoattractant Protein-1 (MCP1) Biomarker Activity (AID 2283090); conditions: primary human HUVEC with PBMC; actives raise or lower the signal
# Outline: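 Values derive from bidirectional fitting of ELISA-measured MCP1 against DMSO controls. Readings were taken 24 h after dosing human vascular endothelial cells co-cultured with peripheral blood mononuclear cells under superantigen stimulation.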
# [19] = read-out: CD38, CD38 (gene 952); assay: BSK_SAg_CD38: BioMAP Diversity Plus: SAg Assay for CD38 Biomarker Activity (AID 2283087); conditions: primary human HUVEC with PBMC; actives raise or lower the signal
# Outline: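 Measures CD38 on a human endothelial/PBMC co-culture driven by SEB and TSST-1, 24 h after compound exposure, using ELISA with fluorescence detection; DMSO defines baseline for bidirectional curve fitting.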
# [20] = read-out: CD40, CD40 (gene 958); assay: BSK_LPS_CD40: BioMAP Diversity Plus: LPS Assay for CD40 Biomarker Activity (AID 2283076); conditions: primary human HUVEC with PBMC; actives raise or lower the signal
# Outline: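 Using a multiplexed primary human co-culture (umbilical vein endothelium plus PBMC), CD40 was read by ELISA 24 h after dosing, with cytotoxicity tracked by sulforhodamine B staining of parallel cultures and activity fitted bidirectionally versus DMSO.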
# Sequence of E-selectin (Homo sapiens) (P16581 whole entry, looked up): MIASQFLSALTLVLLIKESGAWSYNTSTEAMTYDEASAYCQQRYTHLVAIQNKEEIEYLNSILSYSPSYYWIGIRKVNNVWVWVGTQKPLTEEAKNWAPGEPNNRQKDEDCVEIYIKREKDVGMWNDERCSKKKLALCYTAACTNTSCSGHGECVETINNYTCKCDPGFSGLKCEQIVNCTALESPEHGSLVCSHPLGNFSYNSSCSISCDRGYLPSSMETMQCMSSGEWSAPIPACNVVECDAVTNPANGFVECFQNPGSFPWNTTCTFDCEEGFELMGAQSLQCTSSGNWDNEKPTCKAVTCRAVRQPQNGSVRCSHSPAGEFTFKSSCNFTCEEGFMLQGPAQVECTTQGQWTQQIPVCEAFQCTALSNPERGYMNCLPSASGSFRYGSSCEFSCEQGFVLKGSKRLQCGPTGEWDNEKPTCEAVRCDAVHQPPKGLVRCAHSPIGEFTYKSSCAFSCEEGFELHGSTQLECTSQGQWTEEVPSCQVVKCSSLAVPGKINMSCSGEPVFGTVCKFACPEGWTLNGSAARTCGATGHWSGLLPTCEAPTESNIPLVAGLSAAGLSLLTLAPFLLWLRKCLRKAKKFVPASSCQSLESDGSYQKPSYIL
# Sequence of Tumor necrosis factor (Homo sapiens) (P01375 whole entry, looked up): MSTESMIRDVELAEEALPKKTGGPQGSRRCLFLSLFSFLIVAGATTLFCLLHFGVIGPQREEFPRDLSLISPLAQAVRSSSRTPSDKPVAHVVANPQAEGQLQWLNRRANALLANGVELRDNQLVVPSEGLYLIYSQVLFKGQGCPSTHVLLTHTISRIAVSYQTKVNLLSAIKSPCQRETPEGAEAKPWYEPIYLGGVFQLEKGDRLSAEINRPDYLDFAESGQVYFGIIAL
compound,measurement,setting,value
C#CCC1=C(C)C(OC(=O)C2C(C=C(C)C)C2(C)C)CC1=O (configuration not stated),outcome,[1],inactive
same,outcome,[2],inactive
same,outcome,[3],inactive
same,outcome,[4],inactive
same,outcome,[5],inactive
same,AC50,[6],28.4 µM (active)
same,AC50,[7],26.7 µM (active)
same,AC50,[8],29.1 µM (active)
same,AC50,[9],31.9 µM (active)
same,AC50,[10],33.4 µM (active)
same,AC50,[11],3.87 µM (active)
same,AC50,[12],23.4 µM (active)
same,outcome,[13],inactive
same,AC50,[14],32.9 µM (active)
same,AC50,[15],14.8 µM (active)
same,AC50,[16],26.5 µM (active)
same,AC50,[17],29.8 µM (active)
same,AC50,[18],30 µM (active)
CCOP(=O)(NC(C)C)Oc1ccc(SC)c(C)c1 (configuration not stated),outcome,[1],inactive
same,outcome,[2],inactive
same,outcome,[3],inactive
same,outcome,[4],inactive
same,outcome,[5],inactive
same,outcome,[6],inactive
same,outcome,[7],inactive
same,outcome,[8],inactive
same,outcome,[9],inactive
same,outcome,[10],inactive
same,outcome,[11],inactive
same,outcome,[12],inactive
same,outcome,[13],inactive
same,outcome,[14],inactive
same,outcome,[15],inactive
same,outcome,[19],inactive
same,outcome,[16],inactive
same,outcome,[17],inactive
same,outcome,[18],inactive
CSc1nc(NC(C)C)nc(NC(C)C)n1,outcome,[1],inactive
same,outcome,[2],inactive
same,outcome,[3],inactive
same,outcome,[4],inactive
same,outcome,[5],inactive
same,outcome,[20],inactive
same,outcome,[6],inactive
same,outcome,[7],inactive
same,outcome,[8],inactive
same,outcome,[9],inactive
same,outcome,[10],inactive
same,outcome,[11],inactive
same,outcome,[12],inactive
same,outcome,[13],inactive
same,AC50,[14],4.47 µM (active)
same,outcome,[15],inactive
same,outcome,[16],inactive
same,AC50,[18],36.5 µM (active)
CCCCOC(=O)c1ccccc1C(=O)O,outcome,[1],inactive
same,outcome,[2],inactive
same,outcome,[3],inactive
same,outcome,[4],inactive
same,outcome,[5],inactive
same,outcome,[20],inactive
same,outcome,[6],inactive
same,outcome,[7],inactive
same,outcome,[8],inactive
same,outcome,[9],inactive
same,outcome,[10],inactive
same,outcome,[11],inactive
same,outcome,[12],inactive
same,outcome,[13],inactive
same,outcome,[14],inactive
same,outcome,[15],inactive
same,outcome,[19],inactive
same,outcome,[16],inactive
same,outcome,[18],inactive
S=C1NCCN1,outcome,[1],inactive
same,outcome,[2],inactive
same,outcome,[3],inactive
same,outcome,[4],inactive
same,outcome,[5],inactive
same,outcome,[20],inactive
same,outcome,[6],inactive
same,outcome,[7],inactive
same,outcome,[8],inactive
same,outcome,[9],inactive
same,outcome,[10],inactive
same,outcome,[11],inactive
same,outcome,[12],inactive
same,outcome,[13],inactive
same,outcome,[14],inactive
same,outcome,[15],inactive
same,outcome,[19],inactive
same,outcome,[16],inactive
same,outcome,[17],inactive
same,outcome,[18],inactive
CC1(C(=O)Nc2ccc(O)c(Cl)c2Cl)CCCCC1,outcome,[1],inactive
same,outcome,[2],inactive
same,outcome,[3],inactive
same,outcome,[4],inactive
same,outcome,[5],inactive
same,outcome,[20],inactive
same,AC50,[6],16.4 µM (active)
same,outcome,[7],inactive
same,outcome,[8],inactive
same,outcome,[9],inactive
same,outcome,[10],inactive
same,AC50,[11],5.46 µM (active)
same,outcome,[12],inactive
same,outcome,[13],inactive
same,outcome,[14],inactive
same,outcome,[15],inactive
same,outcome,[16],inactive
same,outcome,[18],inactive
